{"source": "PubChem BioAssay (NCATS)", "note": "Records with an inconclusive call do not appear. A call without a number means that no potency is given here. Values without a mark were called inactive. Active and inactive are the calls of the source. The call rests on the fitted dose curve. Residues, ends and D or L forms follow the SMILES beside them."}
{"assay": "Cytotoxicity counterscreen for inhibitors of SARS-CoV-2 cell entry (AID 1645845); further: nearly all actives have a fitted effect of over 50% in size", "details": "cell viability (SARS-CoV-2 entry assay cells); series mostly up to 57.1 µM; activity change, negative = cytotoxicity: at the top concentration", "source_text": "Assay Provider: Wei Zheng, Ph.D.\nNational Center for Advancing Translational Sciences, National Institute of Health, Rockville, MD.\nSARS-CoV-2 spike protein, within the viral envelope, mediates viral attachment and infection of host cells. The SARS-CoV-2 spike protein specifically binds to the host receptor ACE2 (Angiotensin-converting enzyme 2). This interaction promotes endocytosis of the viral particle, additional events lead to viral-host cell membrane fusion and release of the viral contents, allowing viral replication.\nWhile SARS-CoV-2 requires BSL-3 facilities for live virus work, pseudo-typed partices (PP) that incorporate SARS-CoV-2 spike proteins without replication elements could facilitate studies on viral entry mechanisms in a BSL-2 setting. This PP cell entry assay could also enable screening of small molecule compound libraries in BSL-2 setting to identify inhibitors of SARS-CoV-2 cell entry. To eliminate false positive compounds, ATP content cytotoxicity assay was screened in the same cell line.\nSEQUENCE No. (e.g., 1, 2, 3, etc.); […] (e.g., Cells, Incubation, Reagent, etc.); VALUE and DESCRIPTION.\n1. Cells. Seed 1500 HEK293-ACE2 cells (Expi293F with stable expression of human ACE2) in 2 uL/well media (DMEM, 10% FBS, 1x L-glutamine, 1x Pen/Strep, 1 ug/ml puromycin) in white 1536-well assay plates (Greiner #782073).\n2. Incubation. Incubate at 37 C with 5% CO2 overnight (~16 h).\n3. Compounds. Dispense 23 nL/well compounds in DMSO via pin transfer.\n4. Incubation. Incubate for 1 h at 37C 5% CO2.\n5. Reagent. Dispense 2 uL/well of media (DMEM, 10% FBS, 1x L-glutamine, 1x Pen/Strep, 1 ug/ml puromycin).\n6. Incubation. Incubate at for 48h at 37C 5% CO2\n7. Reagent. Dispense 4 uL/well of ATPLite 1step luminescence assay reagent (PerkinElmer #6016739).\n8. Incubation. Incubate for 15 min at room temperature.\n9. Detection. Read luminescence signal (Viewlux plate reader, PerkinElmer). Data was normalized with wells containing cells as 100%, and wells without cells (media only control) as 0%."}
{"compound": "CCOC(=O)[C@H](CCc1ccccc1)N[C@@H](C)C(=O)N1CCC[C@H]1C(=O)O", "Potency": "inactive"}
{"compound": "COC(=O)[C@H](Cc1ccccc1)NC(=O)[C@@H](N)CC(=O)O", "note": "(H-Asp-Phe-OMe)", "outcome": "inactive"}
{"compound": "O=C(Nc1ccc(Br)cc1)c1cc(Br)cc(Br)c1O", "activity change, negative = cytotoxicity": "-28.4%"}
{"compound": "NC(N)=NC(=O)Cc1c(Cl)cccc1Cl", "activity change, negative = cytotoxicity": "-19%"}
{"compound": "Cc1ccsc1/C=C/C1=NCCCN1C", "outcome": "inactive"}
{"compound": "COC(=O)c1cc(Cl)ccc1NS(=O)(=O)C(F)(F)F", "activity change, negative = cytotoxicity": "-0.394%"}
{"compound": "CCCc1nc(C(C)(C)O)c(C(=O)OCc2oc(=O)oc2C)n1Cc1ccc(-c2ccccc2-c2nn[nH]n2)cc1", "activity change, negative = cytotoxicity": "-1.96%"}
{"compound": "CCN1C(=O)NC(c2ccccc2)C1=O", "note": "(stereo not given)", "outcome": "inactive"}
{"compound": "Clc1ccc(C(c2ccc(Cl)cc2)C(Cl)(Cl)Cl)cc1", "outcome": "inactive"}
{"compound": "Cc1c(Nc2ncccc2C(=O)O)cccc1C(F)(F)F", "outcome": "inactive"}
{"compound": "O=C1[C@@H]2[C@H]3CC[C@H](C3)[C@@H]2C(=O)N1CCCCN1CCN(c2ncccn2)CC1", "outcome": "inactive"}
{"compound": "NS(=O)(=O)c1cc(C(=O)O)cc(N2CCCC2)c1Oc1ccccc1", "activity change, negative = cytotoxicity": "-10.2%"}
{"compound": "C[C@]12CC[C@H]3[C@@H](CCC4=CC(=O)CC[C@@H]43)[C@@H]1CC[C@@H]2OC(=O)CCc1ccco1", "outcome": "inactive"}
{"compound": "Cc1c[nH]c2ccccc12", "outcome": "inactive"}
{"compound": "COc1cc(OC)c(C(=O)CCCN2CCCC2)c(OC)c1", "outcome": "inactive"}
{"compound": "C[C@](N)(Cc1ccc(O)cc1)C(=O)O", "outcome": "inactive [at 5.25 µM]"}
{"compound": "CC(C)COC(=O)c1ccc(N)cc1", "outcome": "inactive"}
{"compound": "c1ccc(-c2nc[nH]c2-c2ccccc2)cc1", "activity change, negative = cytotoxicity": "-4.82%"}
{"compound": "CN/C(=C\\[N+](=O)[O-])NCCSCc1csc(CN(C)C)n1", "activity change, negative = cytotoxicity": "1.43%"}
{"compound": "Cc1ccccc1N1CCN(CCc2nnc3n2CCCC3)CC1", "activity change, negative = cytotoxicity": "-22.8%"}
{"compound": "NS(=O)(=O)c1cc(Cl)c(Cl)c(S(N)(=O)=O)c1", "Potency": "inactive"}
{"compound": "CCOC(=O)/C=C(C)/C=C/C=C(C)/C=C/c1c(C)cc(OC)c(C)c1C", "outcome": "inactive"}
{"compound": "O=C(O)CCCc1ccc(N(CCCl)CCCl)cc1", "Potency": "inactive"}
{"compound": "CN[C@@H]1CCc2[nH]c3ccc(C(N)=O)cc3c2C1", "outcome": "inactive"}
{"compound": "Nc1ncnc2nc[nH]c12", "activity change, negative = cytotoxicity": "2.72%"}
{"compound": "NC(N)=NCCN1CCCCCCC1", "activity change, negative = cytotoxicity": "0.589% [at 0.702 µM]"}
{"compound": "CN(C)C(=O)Oc1ccc[n+](C)c1", "activity change, negative = cytotoxicity": "0.717%"}
{"compound": "Nc1nc(Cl)nc2c1ncn2[C@H]1C[C@H](O)[C@@H](CO)O1", "activity change, negative = cytotoxicity": "-13.8%"}
{"compound": "CN1CCC[C@@H]1c1cccnc1", "outcome": "inactive"}
{"compound": "CC(O)(P(=O)(O)O)P(=O)(O)O", "activity change, negative = cytotoxicity": "-13.1%"}
{"compound": "COc1ccc(C2C(=O)c3ccccc3C2=O)cc1", "outcome": "inactive"}
{"compound": "CC(C)c1cccc(C(C)C)c1O", "Potency": "inactive"}
{"compound": "CN[C@@H]1[C@H](O)[C@H](NC)[C@H]2O[C@@]3(O)C(=O)C[C@@H](C)O[C@H]3O[C@@H]2[C@H]1O", "outcome": "inactive"}
{"compound": "CCCCOCCOC(=O)c1cccnc1", "activity change, negative = cytotoxicity": "2.21%"}
{"compound": "CCN1CCN(C(=O)N[C@@H](C(=O)N[C@@H]2C(=O)N3[C@@H]2SC(C)(C)[C@H]3C(=O)O)c2ccccc2)C(=O)C1=O", "outcome": "inactive"}
{"compound": "Cc1ccccc1C(=O)N1CC/C(=N\\OS(=O)(=O)O)c2ccc(Cl)cc21", "outcome": "inactive"}
{"compound": "C[C@H](CS)C(=O)N1CCC[C@H]1C(=O)O", "activity change, negative = cytotoxicity": "2.16%"}
{"compound": "CCCNC(C)C(=O)Nc1ccccc1C", "note": "(stereo not given)", "activity change, negative = cytotoxicity": "-1.31%"}
{"compound": "Cc1cc(C)nc(NS(=O)(=O)c2ccc(N)cc2)n1", "outcome": "inactive"}
{"compound": "C[C@@H]1CN(c2c(F)c(F)c3c(=O)c(C(=O)O)cn(C4CC4)c3c2F)C[C@H](C)N1", "activity change, negative = cytotoxicity": "3.07% [at 27.1 µM]"}
